Compound activity deposited in PubChem BioAssay by National Center for Advancing Translational Sciences (NCATS).
3T3 cytotox = NIH 3T3 cell cytotoxicity | NIH 3T3 viability, CellTiter-Glo ATP luminescence, 48-72 h | Potency, µM (highest dose often 96.7 µM), for the others: top-dose activity change, negative = cytotoxicity, most hits filed as inhibitors | actives 4.3% (n = 94,000) | AID 1345082; note: % is set by controls: 0 for no effect and ±100 for the full control effect; nearly all actives have a fitted effect of over 55% in size
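Mouse fibroblast NIH 3T3 cells, 400 per well, received compound via pintool and were incubated for 48 or 72 hr prior to CellTiter-Glo ATP luminescence measurement.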
NPR1 antag = blocks ANP-stimulated signaling of human Npr1 receptor; P16066; HEK293 hNpr1 GloSensor cGMP, ANP-stimulated luminescence; Potency, µM (series often up to 46.3 µM), for inactives: at the highest dose activity change, negative = inhibition, hits mostly inhibitors; actives 1.6% (n = 76,000); calls by dose curve; note: % is set by controls: 0 for no effect and ±100 for the full control effect; nearly all actives have a fitted effect of over 60% in size
Target sequence (P16066 whole entry, looked up): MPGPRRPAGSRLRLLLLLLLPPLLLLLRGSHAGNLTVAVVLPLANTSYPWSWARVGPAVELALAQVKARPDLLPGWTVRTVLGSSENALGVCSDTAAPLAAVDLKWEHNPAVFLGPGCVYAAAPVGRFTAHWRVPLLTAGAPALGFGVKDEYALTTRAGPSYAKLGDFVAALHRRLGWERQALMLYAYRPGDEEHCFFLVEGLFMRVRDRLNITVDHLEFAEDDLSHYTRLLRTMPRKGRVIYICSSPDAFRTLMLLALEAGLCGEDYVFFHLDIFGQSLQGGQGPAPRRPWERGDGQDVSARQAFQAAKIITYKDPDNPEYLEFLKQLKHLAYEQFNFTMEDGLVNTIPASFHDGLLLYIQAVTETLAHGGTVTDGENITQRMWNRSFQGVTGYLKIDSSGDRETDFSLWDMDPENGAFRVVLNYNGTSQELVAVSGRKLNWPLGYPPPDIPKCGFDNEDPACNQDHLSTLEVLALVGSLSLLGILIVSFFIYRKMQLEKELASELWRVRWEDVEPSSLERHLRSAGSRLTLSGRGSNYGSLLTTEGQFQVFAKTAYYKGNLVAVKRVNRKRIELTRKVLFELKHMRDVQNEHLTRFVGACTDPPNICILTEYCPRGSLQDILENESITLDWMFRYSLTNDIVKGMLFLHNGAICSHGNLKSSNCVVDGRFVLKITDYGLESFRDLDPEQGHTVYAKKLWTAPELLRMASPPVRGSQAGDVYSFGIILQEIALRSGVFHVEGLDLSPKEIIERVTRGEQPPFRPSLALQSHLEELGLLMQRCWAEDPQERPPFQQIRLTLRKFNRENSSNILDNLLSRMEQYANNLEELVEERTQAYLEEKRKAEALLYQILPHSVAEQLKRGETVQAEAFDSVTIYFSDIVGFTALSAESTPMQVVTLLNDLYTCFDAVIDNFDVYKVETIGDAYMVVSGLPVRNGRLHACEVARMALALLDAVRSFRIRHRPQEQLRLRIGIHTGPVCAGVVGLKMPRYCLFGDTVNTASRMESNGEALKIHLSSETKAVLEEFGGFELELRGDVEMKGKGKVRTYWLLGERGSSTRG
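HEK293 cells stably expressing human Npr1 and cGMP GloSensor pGS-40F, loaded 2 h with 2% GloSensor reagent, given compound 30 min at room temperature. Luminescence read before and 20 min after 0.1 nM hNppA.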
HEK cytotox = HEK 293 cell cytotoxicity; actives 6.6% (n = 94,000); Potency, µM (top dose mostly 115 µM), for inactives: top-dose activity change, negative = cytotoxicity, usual class: inhibitors; HEK 293 viability, ATP luminescence (CellTiter-Glo), 48-72 h; note: % is set by controls: 0 for no effect and ±100 for the full control effect; nearly all actives have a fitted effect of over 60% in size
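Pintool-delivered compounds were incubated with HEK 293 cells (250 cells/well) at 37 degree Celsius for 48 or 72 hr. ATP-dependent luminescence (CellTiter-Glo) then reported remaining viable cells.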
FLuc inh-1 = Photinus pyralis luciferase inhibition; purified P. pyralis luciferase, luminescence, biochemical; AID 1347043; Potency, µM (highest dose often 115 µM), usual class: inhibitors; actives 2.5% (n = 76,000); note: % is set by controls: 0 for no effect and ±100 for the full control effect; nearly all actives have a fitted effect of over 65% in size
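Biochemical qHTS: compound (6-point titration) added to 10uM D-luciferin plus 10uM ATP in Tris acetate pH 7.5 buffer with Mg, Tween-20 and BSA, then purified enzyme at 10nM; light output imaged.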
FLuc SDR -ATP = binders stabilizing firefly luciferase, without ATP; shares compounds with FLuc inh-1; Purified FLuc-C-HiBiT, Nano-Glo HiBiT luminescence, no ATP; Potency, µM (top dose mostly 32.7 µM), without a hit: at the highest dose activation (signal gain), hits mostly activators; actives 7.8% (n = 1,300); AID 1963318; note: nearly all actives have a fitted effect of over 55% in size
FLuc SDR ATP = stabilizes firefly luciferase with ATP present; shares compounds with FLuc inh-1; purified FLuc-C-HiBiT + ATP, HiBiT complementation luminescence; Potency, µM (series often up to 32.7 µM), for the others: at the top dose activation (gain of signal), hits mostly activators; actives 8.7% (n = 1,300);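 note: signal reports ligand binding via conformational change of the enzyme rather than luciferase catalysis; % of control where 0% means no effect; nearly all actives have a fitted effect of over 55% in size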
FLuc inh-2 = inhibitors of firefly luciferase enzymatic activity | shares compounds with FLuc inh-1 | purified FLuc-C-HiBiT enzyme, luciferin luminescence | Potency, µM (doses to about 32.7 µM), for inactives: at the highest dose activity change, negative = inhibition, usual class: inhibitors | actives 42% (n = 1,300) | AID 1963320; note: % is set by controls: 0 for no effect and ±100 for the full control effect; nearly all actives have a fitted effect of over 70% in size
Numbers without * were called inactive; [ ] = another dose, or the depositor's remark. Sampled rows, rich in hits. Any-hit rate of the full collection: about 11%. Unless noted, calls come from the whole dose curve; as a rule, active = well fitted curve in the direction sought with a large enough effect; inconclusive = small, poorly fitted or top-dose-only effect, or another doubt; inactive = no such curve, though single readings can be large; an effect the other way counts as inactive or inconclusive. Potency is the fitted concentration of half-maximal effect.

For O=C(c1ccccc1Cl)N1CCCN(c2ccnc3ccnn23)CC1 the results were 3T3 cytotox inconclusive and HEK cytotox -24%.
For Cc1nn(-c2ccccc2)c2c1C(C(C)C)N(C1CN(C(=O)NC(C)C)C1)C2=O (stereo unspecified) the results were 3T3 cytotox -25% and HEK cytotox inconclusive.
Screening Cn1ccnc1CN1C(=O)CO[C@H](c2ccc(NC(=O)Nc3ccccc3)cc2)[C@H]1CO returned 3T3 cytotox 2%, NPR1 antag 0%, HEK cytotox -4%, FLuc inh-1 10µM*, FLuc SDR -ATP 18%, FLuc SDR ATP 13% and FLuc inh-2 inconclusive.
For CN(C1CCc2ccccc2C1)[S+](=O)([O-])c1cccs1 (stereo unspecified) the results were 3T3 cytotox inconclusive, NPR1 antag 3%[70.6 µM], HEK cytotox inconclusive, FLuc inh-1 inactive, FLuc SDR -ATP 12%[49.3 µM], FLuc SDR ATP 6%[49.3 µM] and FLuc inh-2 -9%[49.3 µM].
COc1cc(OC)cc(C(=O)N2CCC3(CC2)N=C(c2ccccc2)NO3)c1 was read as 3T3 cytotox inactive, NPR1 antag 1%, HEK cytotox -5% and FLuc inh-1 inactive.
CN(C)Cc1ccc(-c2cc3c(ccn3C)c(C(=O)NCc3cccnc3)n2)cc1 was read as 3T3 cytotox inconclusive, NPR1 antag 4%[70.6 µM], HEK cytotox inconclusive and FLuc inh-1 inactive.
For COc1ccc(C(=O)Nc2ccccc2-c2nc3ccccc3s2)cc1OC the results were FLuc SDR -ATP 13%, FLuc SDR ATP 9% and FLuc inh-2 0%.
Screening Cc1noc(C)c1S(=O)(=O)N1CCN(c2ccc3nnc(C4CC4)n3n2)CC1 returned 3T3 cytotox -16% and HEK cytotox -4%.
`COc1ccc(CC(=O)Nc2ccc(-c3nc4ccccc4s3)cc2Cl)cc1OC` gave FLuc SDR -ATP 15%, FLuc SDR ATP 11% and FLuc inh-2 -19%.
`CCc1ccc([S+](=O)([O-])c2nnn3c2nc(NCCCOC(C)C)c2ccccc23)cc1` gave 3T3 cytotox -10% and HEK cytotox 0%.
CC(=O)N1CCC(c2nnc3n2C(C(=O)NCc2ccc(F)c(F)c2)CC3)CC1 (stereo unspecified) was read as 3T3 cytotox 4% and HEK cytotox inactive.
For CCN1c2cc(C(=O)Nc3ccc(Cl)c(Cl)c3)ccc2C(=O)N2CCCCC21 (stereo unspecified) the results were 3T3 cytotox inconclusive, NPR1 antag -1%, HEK cytotox inconclusive and FLuc inh-1 inactive.
`CN(Cc1cccnc1)Cc1cccc(C(F)(F)F)c1` gave 3T3 cytotox -24%[138 µM] and HEK cytotox -21%[172 µM].
Screening Cc1ccc(C(=O)Nc2cccc(C(=O)O)c2)cc1S(=O)(=O)N1CCCC1 returned FLuc SDR -ATP inconclusive, FLuc SDR ATP 0.078µM* and FLuc inh-2 0.088µM*.
For O=C1CCC2(C(=O)NCCc3ccccc3)CCCC=C2N1c1ccccc1 (stereo unspecified) the results were 3T3 cytotox -14%, NPR1 antag -23%, HEK cytotox inconclusive, FLuc inh-1 3.2µM*, FLuc SDR -ATP 11%, FLuc SDR ATP 20% and FLuc inh-2 inconclusive.
Screening COc1cccc(C(=O)Nc2ccc3nc(SCC(=O)N4CCOCC4)sc3c2)c1 returned FLuc SDR -ATP inconclusive, FLuc SDR ATP 21% and FLuc inh-2 9.9µM*.
